Compound activity from PubChem BioAssay.
D1 antag: antagonists of human D1 dopamine receptor; P21728; activity change, negative = inhibition, % at 10 µM; HEK293 TREx D1 cells, calcium flux, dopamine EC80; active compounds read low; hit rate 3.2% among 360,000; in the data active = activity change below about -30%; also: % is scaled to controls: 0 for no effect and ±100 for the full control effect
Target sequence (P21728 whole entry, looked up): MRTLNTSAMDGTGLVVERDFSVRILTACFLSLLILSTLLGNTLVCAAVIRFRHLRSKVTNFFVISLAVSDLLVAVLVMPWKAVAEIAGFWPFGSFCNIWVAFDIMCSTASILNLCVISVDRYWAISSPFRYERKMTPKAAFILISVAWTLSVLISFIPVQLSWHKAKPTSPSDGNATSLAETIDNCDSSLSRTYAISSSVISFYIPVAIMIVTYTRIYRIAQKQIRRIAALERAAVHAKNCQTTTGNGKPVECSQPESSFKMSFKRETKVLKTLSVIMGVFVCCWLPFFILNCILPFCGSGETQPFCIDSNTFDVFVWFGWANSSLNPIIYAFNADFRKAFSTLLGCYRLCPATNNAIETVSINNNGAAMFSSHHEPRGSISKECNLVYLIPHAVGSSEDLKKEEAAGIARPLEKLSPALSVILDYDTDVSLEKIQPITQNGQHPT
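HEK293 T-REx cells expressing inducible, force-coupled D1 receptor; no-wash Ca dye, 30–90 min RT. Cmpd → 180 s read at 1 Hz → EC80 DA → 180 s read.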
D1 PAM: potentiators of human D1 dopamine receptor. P21728. HEK293 TREx D1 cells, calcium flux, dopamine EC20 potentiation. AID 504651. potentiation, % at 10 µM. hit rate 0.036% among 360,000; in the data active = potentiation above about 30%; also: 0% is about no effect
DRD3 agonist: agonists of human D3 dopamine receptor; P35462; AID 652048; hit rate 0.58% among 410,000; max activation, %; D3R DiscoveRx beta-arrestin cells, luminescence, 90 min; in the data active = max activation above about 30%; also: 0% is about no effect
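Cells at 1500/well, incubated overnight, then treated with pinned compounds (dopamine as control) for 90 min at 37 degrees C. DiscoveRx reagent added for 30 - 60 minutes at room temperature; luminescence read.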
D3 antag: antagonists of human D3 dopamine receptor; P35462; D3R cells, DiscoveRx beta-arrestin luminescence, antagonist mode; active compounds read low; max response, negative = inhibition, %; hit rate 2.5% among 360,000; AID 652054; in the data active = max response below about -50%; inconclusive = no clear call, values can overlap the other calls; also: % is scaled to controls: 0 for no effect and ±100 for the full control effect
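Cells expressing the human receptor were seeded at 1500 cells/well, incubated overnight at 37 degrees C in 5% CO2, then exposed to library compounds with dopamine controls for 90 minutes at 37 degrees C before luminescent detection.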
D1 agonist: activates the human D1 dopamine receptor | P21728 | HEK293 T-REx D1 cells, calcium flux, agonist mode | activation, % at 2 µM | hit rate 1% among 360,000 | AID 504660; in the data active = activation above about 30%; also: 0% is about no effect
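Inducible HEK293 T-REx D1 cells, force-coupled to calcium signalling, were plated at 4000 cells/well with tetracycline and held overnight at 30 C. After no-wash calcium dye loading, compound-evoked calcium rise over 180 s flagged agonists.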
Numbers without * were called inactive; ? = inconclusive; / = no result given; ! = a repeat was not active. The list is not random: actives were taken first. Their share in the collection is about 6.1%.

SMILES	D1 antag	D1 PAM	DRD3 agonist	D3 antag	D1 agonist
CC1CCN(S(=O)(=O)c2ccc(S(=O)(=O)N3CCCC3)cc2)CC1	-19.3	-11.2	34.2*	5.7	0.1
CCOc1ccc(NC(=O)c2sc(-n3nc(C)c(Cc4ccc(Cl)cc4)c3C)nc2C)cc1	7.8	1.1	-3.5	/	1.4
CCOC(=O)c1cc(S(=O)(=O)N2CCN(c3ccc(F)cc3)CC2)[nH]n1	-1.1	-2.4	14.9	/	9.3
O=C(NCCCN1CCN(c2ccccc2)CC1)c1sc2ncccc2c1-n1cccc1	-21.9	-4.8	21.1	/	0.1
Cc1cc2nc3c(nc2cc1C)C(O)=C3O	-16.1	2.5	3.7	4.9	2.7
CCCCOC(=O)c1ccc(NC(=S)NC(=O)c2c(Cl)cnn2C)cc1	-7.2	-4.8	-2.7	-85.0*	2.8
O=C(Nc1ccc(N2CCOCC2)c(F)c1)c1cccs1	-38.5*	-7.3	8.0	2.3	0.1
Cc1ccc(S(=O)(=O)Nc2ccc(-c3ccc(N4CCCCCC4)nn3)cc2)cc1C	20.1	1.5	-2.1	/	-1.5
CCc1c(-c2ccc(OC)cc2)ncn1Cc1cccc(-c2ccccc2)c1	/	/	5.7	-1.0	/
O=C(CNC(=O)c1ccccc1F)OCc1cc(=O)n2ccsc2n1	-3.7	-2.5	-3.2	/	3.5
CCCn1nc(C(=O)NC2CCCC2)c2ccccc2c1=O	/	/	0.4	-12.4	/
CC1(CC(=O)N/N=C/c2ccc(OCc3ccc(Cl)cc3Cl)cc2)OCCCO1	-31.3*	-7.5	4.8	35.8	4.2
O=C(Nc1cccc(Cl)c1)NC1CCN(C2CCCCC2)C1 (centres undefined)	-12.3	13.2	-18.2	-103.4*	16.0
CCOc1ccccc1NC(=O)c1nn(C)c2c1CSc1ccccc1-2	6.3	-2.4	6.5	/	2.8
O=C(COC(=O)c1c(F)cccc1F)NC(=O)NCc1ccccc1	/	/	-4.0	?	/
COc1ccccc1/C=C/CN1CCC(Oc2ccc(C(=O)N3CCCCC3)cc2)CC1	-8.7	0.7	-50.4	-104.7*	5.6
O=C(NCCN1CCc2ccccc2C1)C1CCN(S(=O)(=O)N2CCC3(CC2)OCCO3)CC1	-2.9	-8.1	-31.1	-59.7*	2.3
CCc1nc2ccc(C(=O)NCCN(C)C)cn2c1N(CC)CCOC	/	/	4.7	10.3	/
O=C(Nc1nnc(-c2ccc3c(c2)CCCC3)o1)C1CCCCC1	-46.4*	-5.0	-1.1	1.4	1.4
Cc1ccc(C2CC(=O)NC(SCc3ccccc3)=C2C#N)o1 (centres undefined)	8.6	2.2	-2.6	-61.5*	5.2
CCN1C=C(Cc2ccc(F)cc2)C2=C(C1)C(c1ccc(F)cc1)C(C#N)=C(N)O2 (centres undefined)	-55.4*	-6.2	-24.5	?	1.9
Cc1cccc(Cn2c(=O)n3nc(-c4ccccc4)nc3c3ccccc32)c1	10.6	0.9	3.3	/	2.3
CN(C)S(=O)(=O)c1ccc(S(=O)(=O)N2CCN(CCC#N)CC2)cc1	-32.7*	-3.6	-8.0	0.0	-0.8
Cc1ccc(Cn2c(C)c(CNCc3ccccc3F)c(C(=O)O)c2C)cc1	15.1	-2.4	3.5	/	-1.2
C#CCOCCOCCOCCNc1nc(N2CCN(C(=O)CCCCCCCCCCNC(=O)Cn3cc(C[C@@H](C)O)nn3)CC2)nc(N2CCN(C(=O)CCCCCCCCCCNC(=O)[C@@H](CCC(=O)O)n3cc(CCCCCN)nn3)CC2)n1	4.6	-0.6	4.4	23.5	32.1*
SMILES	D1 antag	D1 PAM	DRD3 agonist	D3 antag	D1 agonist
COc1ccc(-n2nnnc2C(c2ccccc2OC(F)(F)F)N2CCN(C/C=C/c3ccccc3)CC2)cc1 (centres undefined)	/	/	-20.8	-96.1*	/
O=C(NCCSCc1ccc(Cl)cc1Cl)c1ccc(CN2CCOCC2)cc1	-30.6*	-2.8	-8.1	-26.4	13.7
COc1ccc(NCc2nnc(SCC(=O)c3ccc(OC)cc3)n2C)cc1	-32.5*	-8.8	-1.2	-4.9	2.5
CCOC(=O)CC(NC(=O)Cn1nnc(-c2ccc(C(F)(F)F)cc2)n1)c1ccc(OC)cc1 (centres undefined)	-16.0	1.6	6.7	/	16.8
Brc1csc(C=Nc2ccc3c(c2)OCCOCCOCCOCCO3)c1	-9.0	-2.8	5.3	0.0	4.5
O=C(NN1C(=O)/C(=C/c2cc([N+](=O)[O-])ccc2O)SC1=S)c1ccccc1O	24.4	2.6	/	/	2.8
O=C(O)c1ccc(CNCc2c(Cl)cccc2Cl)cc1	-50.8*	-12.9	-9.6	-5.2	2.4
COc1ccc(OCCSc2nnc(CCNC(=O)c3ccc(Cl)c(Cl)c3)n2C)cc1	-36.2*	-4.8	-20.7	17.9	0.8
CN(C)S(=O)(=O)Oc1ccsc1C(=O)Nc1ccc(Br)cc1	-1.0	-6.4	-1.1	-1.5	1.8
CCOC(=O)CC(NC(=O)Cn1nnc(-c2ccccc2C)n1)c1ccc(OC)cc1 (centres undefined)	-19.0	-8.7	2.2	/	31.4*!
O=C(Nc1nccs1)c1ccccc1N=Cc1ccccc1	-3.4	0.0	-0.6	16.9	0.5
COc1ccc(S(=O)(=O)NCc2nc(-c3ccccc3)no2)cc1	2.6	-1.6	2.6	/	2.6
CCCc1nn2c(=O)cc(COC(=O)CNC(=O)COc3ccc(C)cc3)nc2s1	-19.0	-6.6	9.8	/	-0.3
O=C(CN1CCN(S(=O)(=O)c2ccccc2)CC1)Nc1ccc2c(c1)OCO2	-32.2*	-7.3	0.6	14.2	0.0
CC(=O)Nc1ccc(NC(=O)C2Cc3c(-c4ccco4)ccnc3O2)cc1 (centres undefined)	/	/	-8.4	-61.0*	/
CCCCn1nc2cc(C(=O)NCC34CC5CC(CC(C5)C3)C4)ccc2c1OCC	5.0	-1.9	-32.0	-79.0*	4.1
O/N=C/c1ccccc1OCc1ccc(Cl)cc1	18.0	1.9	-7.5	7.8	2.4
O=C(CNC(=O)c1ccc2cc[nH]c2c1)OC(C(=O)Nc1cc(C(F)(F)F)ccc1Cl)c1ccccc1 (centres undefined)	-7.2	-2.3	/	/	6.6
O=C(Nc1ccc2c(c1)OCCO2)c1ccc(Cl)c([N+](=O)[O-])c1	-13.3	-0.8	-5.8	-27.0	-0.1
COc1cc(C(=O)NNC(=O)C2CCC2)cc(OC)c1OC	-47.8*	-4.9	2.2	6.9	2.5
CCc1ccc(NS(=O)(=O)c2[nH]ncc2C(=O)OC)cc1	-37.5*	0.0	10.5	/	0.3
O=C(O)COc1ccc(-c2nnn(CC(=O)O)n2)cc1	-35.6*	-6.2	-10.4	-19.4	-0.2
COc1ccc(N(C(=O)CNC(=O)c2cccs2)C(C(=O)NCC2CCCO2)c2ccccc2)cc1OC (centres undefined)	-55.3*	-4.0	3.4	7.4	1.9
O=C(CCc1nc(-c2ccccc2)no1)Nc1cc(C(F)(F)F)ccc1Cl	14.0	5.7	7.6	-0.6	60.9*
COC(=O)C1=[N+]([O-])OC(C(=O)OC)C1c1c[nH]c2ccccc12 (centres undefined)	-5.1	-2.9	6.5	-55.8*	2.9
O=c1n(Cc2cccc(F)c2)c2ccccc2c2nc(-c3ccccc3)nn12	-53.2*	0.0	-10.0	/	-0.4
